Measured values published in PubChem BioAssay AID489018 (Southern Research Specialized Biocontainment Screening …, 2010).
Screen size: about 2,300 compounds; about 350 (15%) were called active. Only a sample is shown. Results with a measured potency or affinity are listed apart. A number with no mark means an inactive call. How the calls were made is not given here.

Assay: HepG2 cell cytotoxicity, dose response, cytotoxicity control for non-replicating M. tuberculosis project (AID 489018);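 further: HepG2 human liver cells; 100% = vehicle-treated cells and 0% = background signal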
Conditions: series mostly up to 20 µM; viability: at the top concentration

Structure (SMILES)	viability
CCn1c(-c2ccco2)nc2ccccc21	101%
COc1cccc(COC(=O)c2sc3nc4n(c(=O)c3c2C)CCC4)c1OC	106%
Cc1cccc(NC(=O)c2ccc([N+](=O)[O-])s2)n1	79.6%
COc1ccc(NC(=O)c2cnc(SC)nc2)cc1	87.5%
Cc1ccccc1-n1sc2cc(F)ccc2c1=O	90.2%
O=C(Nc1ccn(Cc2ccccc2)n1)c1ccc(F)cc1	107% [at 5 µM]
CN(CCCCOc1ccc(F)cc1)Cc1ccccc1	102%
O=C(CCN1C(=O)S/C(=C\c2ccc(F)cc2)C1=O)Nc1ccc(C(=O)O)c(O)c1	102%
FC(F)(Cl)c1nnc2ccc(Cl)nn12	78%
Cn1c(SCc2c(F)cccc2Cl)nc2c(c1=O)SCC2	92.9%
O=C(Oc1ccccc1)c1cc2ccccc2o1	110% [at 5 µM]
COC(=O)c1ccc2c(c1O)C(=O)c1ccccc1C2=O	102% [at 5 µM]
COc1ccc(-c2[nH]ncc2CN2CCCCCCC2)c(OC)c1	97.7%
Cc1noc2ncnc(Sc3ccccc3Cl)c12	111%
O=C(N/N=C/c1ccc(Br)s1)c1ccncc1	90%
Cc1ccc(/C=N/NC(=O)c2ccncc2)s1	107%
O=C(Nc1nccs1)c1ccc2ccccc2c1	91.4%
CC(C)(C)c1ccc(-c2nc(C#N)c(NCCCn3ccnc3)o2)cc1	101%
O=[N+]([O-])c1ccc(Nc2ccccc2O)c2nonc12	98.6%
O=[N+]([O-])c1ccc(Nc2ccccc2)c2nonc12	109%
C#CCSc1nnc(-c2ccc(C)cc2)o1	93.6%
c1ccc(CNCCC(Cc2ccccc2)c2ccco2)cc1 (stereo unspecified)	76.4%
O=C(Nc1ccc(Cl)cc1Cl)c1cccc(N2C(=O)C=CC2=O)c1	99.2%
c1ccc2[nH]c(NC3=NCCC3)nc2c1	103%
Cc1cccc(OCCCCc2c(C)n[nH]c2C)c1	89.6%

Structure (SMILES)	viability
O=C(NC(=S)N1CCN(Cc2ccc3c(c2)OCO3)CC1)c1ccc(Cl)cc1	83.1%
O=C(COc1ccc(Cl)cc1)NNC(=O)c1ccccn1	105%
C/C(=N\Nc1ccc(Cl)cc1)c1ccccn1	90.1%
COc1ccccc1/C=C/C=N/NC(=O)c1ccncc1	96.1%
C/C(=N\Nc1cccc2cccnc12)c1ccccn1	82.3%
COc1ccc(C(=O)Nc2ccccc2C(=O)N/N=C/c2ccco2)cc1	83%
C/C(=N\NC(=O)CCCNc1ccc(C)cc1)c1ccccn1	76.5% [at 5 µM]
COc1cc(/C=N/NC(=O)c2ccccn2)ccc1OC(=O)c1cccs1	92.5%
O=C(N/N=C/c1ccccn1)c1ccccc1	87.5%
COc1ccc(N2C(=O)C(F)(F)C2c2cccc(F)c2)cc1 (stereo unspecified)	93.6%
Cc1ccc(-c2nnc(NC(=O)c3ccco3)o2)c(C)c1	94.2%
Cc1ccc(S(=O)(=O)/N=C(\CCl)N2CCOCC2)cc1	100%
O=C(N/N=C/c1cccc2cccnc12)[C@H]1C[C@@H]1c1ccccc1	92.1%
O=C(CCc1c[nH]c2ccccc12)Nc1ncccc1O	99.2%
CC(C)c1ccc(/C=N/NC(=O)c2ccccn2)cc1	96.6%
O=C(Nc1ccc(Br)cc1)c1cc([N+](=O)[O-])cc([N+](=O)[O-])c1	96.6%
Nc1ccccc1C#CC(=O)c1ccccc1	114%
CCOC(=O)c1ccsc1NC(=O)CCS(=O)(=O)c1ccccc1	101% [at 5 µM]
COc1ccc(OCCOC(=O)CCS(=O)(=O)c2ccc(C)cc2)cc1	107% [at 5 µM]
COc1ccc(-c2cc(C(F)(F)F)nc(S(C)(=O)=O)n2)cc1	119% [at 5 µM]
COC(=O)COc1ccc(-c2ccccc2)cc1C=O	93.7%
COc1ccc(C(=O)Cn2c(C)nc([N+](=O)[O-])c2Br)cc1	89.7%
Cc1ccc2nc(/N=C(\N)NC(=O)NC3CCCCC3)nc(C)c2c1	83.8%
O=C(COc1ccccc1)NC1CCCCC1	107%
Cn1cccc1/C=N\NC(=O)C1COc2ccccc2O1 (stereo unspecified)	89.8%

Structure (SMILES)	viability
O=C(C/C=N\OCc1ccc([N+](=O)[O-])cc1)Nc1ccc(Cl)cc1	91.9%
O=C(NCC(c1cccs1)N1CCOCC1)c1cc([N+](=O)[O-])cc([N+](=O)[O-])c1 (stereo unspecified)	97.6%
OC(CNCCc1ccc(C(F)(F)F)cc1)COc1cccc2ccccc12 (stereo unspecified)	97.7% [at 5 µM]
OC(CNCCc1ccc(C(F)(F)F)cc1)COc1ccc2ccccc2c1 (stereo unspecified)	96.9% [at 5 µM]
Cn1ccsc1=NC(=O)c1ccccc1F	103%
CCc1ccc(C(=O)COC(=O)c2ccc(Cl)nc2)cc1	98.2%
Cc1cccc(NC(=O)COc2ccc(Br)cc2)n1	107%
Cc1nc([N+](=O)[O-])c(Br)n1CC(=O)c1ccccc1	96.7%
c1ccc(-c2nc3ccccn3c2NC2CCCC2)nc1	89.2% [at 5 µM]
O=C(N/N=C/C=C/c1ccccc1)c1ccncc1	106%
O=C(Nc1ccccn1)c1ccc(C(=O)c2ccccc2)cc1	93.6%
CC(C)(C)NCc1cc(Br)ccc1OCc1cccs1	70.4%
CC(C)CCCn1c(O)c(/C=C2/C=CC=N2)c(=O)[nH]c1=O	107%
CC1=C(C)/C(=N\OS(=O)(=O)c2ccccc2)C=CC1=O	95.9%
CN(CC(=O)Nc1ccc(C#N)cc1)Cc1ccc(Cl)c(Cl)c1	106%
Cc1ccccc1-c1cc2c(nn1)-c1ccccc1C2=O	99.2%
Nc1ccc2c(c1)oc1ccccc12	113%
COc1cc(OC)cc(-c2nc3ccccc3c(=O)o2)c1	94.9%
O=C(COC(=O)c1ccccc1)NC12CC3CC(CC(C3)C1)C2	100%
O=C(CC(=O)c1ccccc1O)c1cccc(F)c1	90.6%
O=C(O)c1ccc(NS(=O)(=O)/C=C/c2ccccc2)cc1O	101%
CCn1c(NC(=O)C2CCCCC2)nc2ccccc21	103% [at 5 µM]
Cc1cc(NC(=O)COc2ccccc2)ccc1Cl	89.3%
O=c1cc(C(F)(F)F)[nH]c2c(C(F)(F)F)cccc12	87.7%
CCc1nonc1NC(=O)COc1ccc(Cl)c(C)c1	105%

Structure (SMILES)	viability
CCOC(=O)Nc1cccc(OCC(=O)Nc2ccccc2OC)c1	114%
CCOC(=O)Nc1ccc2c(c1)N(C(=O)CCN1CCOCC1)c1ccccc1S2=O (stereo unspecified)	100%
O=C(Nc1nc2ccccc2[nH]1)c1ccc(F)cc1	82.1%
O=C(Nc1nc2ccccc2[nH]1)c1cccc(Cl)c1	88.9%
CN1CCC(O)(c2ccc(Cl)cc2)C(C(=O)c2ccc(Cl)cc2)C1 (stereo unspecified)	98.3%
CC(C)c1ccc(OCC(=O)NCc2ccccc2)cc1	96.2%
O=C(COc1ccc(Cl)cc1)Nc1ccccc1Cl	105% [at 5 µM]
Cc1ccc(C)c(-c2nnc(NC(=O)C3=COCCO3)o2)c1	94.1%
O=C(NCCc1c[nH]c2ccccc12)c1cc2ccccc2oc1=O	96.5%
COc1ccccc1N1CCN(C(=O)c2ccc([N+](=O)[O-])s2)CC1	107% [at 5 µM]
Cc1ccc(-n2cc(CNCCn3nc(C)cc3C)c(-c3ccc(F)cc3)n2)cc1	76.2%
Fc1ccc(-c2nn(-c3ccccc3)cc2CNCc2ccccc2)cc1	71.3%
Cc1cc(Br)ccc1OCC(=O)NNC(=O)C(=O)Nc1ccccc1	109%
O=C(CCN1C(=O)/C(=C/c2ccccc2Cl)SC1=S)N1CCCC1	102% [at 5 µM]
COc1cccc(OCc2nnc(-c3cccs3)o2)c1	96.8%
Cc1ccc(Oc2c(C(N)=O)cc([N+](=O)[O-])cc2[N+](=O)[O-])cc1	95.9% [at 5 µM]
Cc1csc(=Nc2cccnc2)n1CC1CCCCC1	89.3%
CCOC(=O)c1csc(COc2ccc(OC)cc2)n1	103%
COc1ccc(O)c(C(=O)CC(=O)c2ccc(F)cc2)c1	97%
Cc1ccc(NC(=O)C2=C(c3ccccc3)S(=O)(=O)CCS2(=O)=O)cc1	104% [at 5 µM]
CCOC(=O)C1CCCN(Cc2ccc(OCc3ccccc3)cc2)C1 (stereo unspecified)	100%
CCOC(=O)C1CCN(Cc2ccc(-c3ccccc3)cc2)CC1	103%
Cc1ccc(C(=O)OCC(=O)N2CCCCCC2)c(O)c1	104%
CCCCC1CCC(C(=O)Nc2ccc(S(=O)(=O)Nc3nccs3)cc2)CC1 (stereo unspecified)	97.8%
Cc1ccc(C(=O)N/N=C/c2cccc3ccccc23)cn1	98%

Structure (SMILES)	viability
Cc1nn(C)cc1/C=N/NC(=O)c1sc2ccccc2c1Cl	83%
CC(C)c1nnc(NC(=O)c2cc3cc(Br)ccc3oc2=O)s1	93.2%
O=C(OCc1ccc([N+](=O)[O-])cc1)c1ccc2ccccc2n1	94.9%
CN(C)CC/C=C1\c2cc(Cl)ccc2Sc2cc(F)c(F)cc21	112% [at 5 µM]
O=C(CN1CCN(c2ccc([N+](=O)[O-])cc2)CC1)Nc1ccccn1	77.3%
C/C(=N\NC(=O)c1cc([N+](=O)[O-])cc([N+](=O)[O-])c1)c1ccco1	96%
COc1ccc(CN=C(C#N)C2=C(O)c3ccccc3C2=O)cc1	88.4%
N/C(=N\OC(=O)c1cccc(Br)c1)c1ccc([N+](=O)[O-])cc1	97.3%
CCOC(=O)COn1c(-c2cccc(Cl)c2)nc2ccc([N+](=O)[O-])cc21	89.2%
O=c1c2c([N+](=O)[O-])cc([N+](=O)[O-])cc2sn1-c1ccc(Br)cc1	105%
O=c1c2cc(Cl)ccc2nc(-c2ccc([N+](=O)[O-])cc2)n1O	78.1%
O=C(NCc1cccs1)c1cc(-c2ccc(O)cc2)on1	88.8%
CC(C)(C)NC(=O)COC(=O)c1snc(C(=O)NC2CCCCC2)c1N	74.4%
CCS(=O)(=O)c1c([N+](=O)[O-])ncn1C	92.7% [at 5 µM]
COc1ccc([N+](=O)[O-])c(S(=O)(=O)c2ccc(Cl)cc2)n1	70.5%
CCOC(=O)c1c(C)nc2cc(C)ccn12	94.2%
CCc1ccc(/C=N/NC(=O)c2ccccn2)cc1	103% [at 5 µM]
CCOc1ccc(C(=O)N/N=C/c2cccc3cccnc23)cc1	97.7% [at 5 µM]
CCOc1ccc(C(=O)N/N=C(/C)C2C(=O)c3ccccc3C2=O)cc1	92.2%
COC(=O)c1ccc(COC(=O)c2ccccn2)cc1	105%
O=C1NC(=O)N(Cc2ccc(F)cc2)C(=O)/C1=C\c1ccc([N+](=O)[O-])s1	102%
